The list is not random: actives were taken first. Their share in the collection is about 4%.
Jurkat NFkB inh = lowers PMA/ionomycin-induced NF-kB signal in Jurkat cells; PMA/ionomycin-induced NF-kB luciferase reporter, luminescence; inhibition, % at 4 µM; hit rate 0.53% among 330,000; AID 435003; in the data active = inhibition above about 50%
Gli-Sufu antag = Gli-Sufu pathway antagonism. Sufu-KO-LIGHT fibroblasts, Gli luciferase reporter luminescence. inhibition, % at 5 µM. hit rate 0.74% among 340,000;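 active = inhibition above about 55%, limit read from the data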
Mdm2 MdmX PPI = human Mdm2/MdmX binding inhibition | O15151+Q00987 | SaOS-2 split-luciferase Mdm2/MdmX complementation, luminescence | inhibition, % at 8 µM | hit rate 3% among 330,000 | AID 485346;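 active = inhibition of at least 50% at 8 µM in the primary screen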
697 NFkB inh = lowers PMA/ionomycin-induced NF-kB signal in 697 B cells; AID 435022; hit rate 0.33% among 330,000; inhibition, % at 4 µM; 697 B-cell NF-kB luciferase reporter, 16 h; in the data active = inhibition above about 35%
Beta cell apopt = beta cell apoptosis inhibition; INS-1E cytokine-induced death, ATP luminescence, 48 h; percent of positive-control rescue, neutral wells zero; protection from apoptosis, % (concentration not given with the values); hit rate 0.8% among 300,000; AID 435005;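 active = Every replicate reaches about 75%, or at least half do and their mean reaches it too, limit read from the data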;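 note: higher means more ATP so stronger rescue from cytokine killing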
Mdm2 MdmX conf = human Mdm2/MdmX binding inhibition, confirmed; luminescent assay; AID 489028; hit rate 55% among 10,000; shares compounds with Mdm2 MdmX PPI; inhibition, % at 8 µM; in the data active = inhibition above about 40%
FLuc counter = counter-screen for Mdm2/MdmX inhibitors: full-length luciferase | shares compounds with Mdm2 MdmX PPI | SaOS-2 full-length luciferase counterscreen, luminescence | AID 504607 | inhibition, % at 8 µM | hit rate 77% among 6,200;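 active = mean inhibition at 8 µM reaching about 37%, which flags the compound as non-specific, limit read from the data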;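 note: p53-null SaOS-2 cells with luciferase driven by a doxycycline-inducible promoter; compound on cells about two nights before reading with doxycycline added after day one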
A number is an active result.

Screening CCc1nn(CCCC(=O)NCc2cc(Br)ccc2OC)c(=O)c2cc3occc3n12 returned Jurkat NFkB inh inactive, Gli-Sufu antag inactive, Mdm2 MdmX PPI inactive, 697 NFkB inh inactive and Beta cell apopt inactive.
`Cc1ccc(/C=N/NC(=O)Cc2ccc(Cl)cc2)c(O)c1` gave Jurkat NFkB inh inactive, Gli-Sufu antag inactive, Mdm2 MdmX PPI 60.4, 697 NFkB inh inactive, Beta cell apopt 83.4, Mdm2 MdmX conf 53.8 and FLuc counter 42.2.
`Cn1ccnc1/C(=N\NC(=O)c1ccccc1)c1cccc([N+](=O)[O-])c1` gave Jurkat NFkB inh inactive, Gli-Sufu antag inactive, Mdm2 MdmX PPI inactive, 697 NFkB inh inactive and Beta cell apopt inactive.
`C(=C1/CCCC2=C1Nc1ncnn1C2c1ccccc1)/c1ccccc1` (centres undefined) gave Jurkat NFkB inh inactive, Mdm2 MdmX PPI 76, 697 NFkB inh inactive, Beta cell apopt inactive, Mdm2 MdmX conf 84 and FLuc counter inactive.
`CC(C)OCCCn1c(=N)c(C(N)=S)cc2c(=O)n3ccccc3nc21` gave Jurkat NFkB inh inactive, Gli-Sufu antag inactive, Mdm2 MdmX PPI 61, 697 NFkB inh inactive and Mdm2 MdmX conf inactive.
`COc1ccccc1C1CC(=O)Nc2cc(C)c(C)cc21` (centres undefined) gave Jurkat NFkB inh inactive, Gli-Sufu antag inactive, Mdm2 MdmX PPI 60, 697 NFkB inh inactive, Beta cell apopt inactive, Mdm2 MdmX conf 55 and FLuc counter 60.
Screening O=C(N/N=C/c1coc2ccc(Cl)cc2c1=O)c1ccc(O)cc1 returned Jurkat NFkB inh inactive, Gli-Sufu antag inactive, Mdm2 MdmX PPI inactive, 697 NFkB inh inactive and Beta cell apopt inactive.
Screening COc1ccc(NC(=O)CC2SC(N3CCOCC3)=NC2=O)cc1OC (centres undefined) returned Jurkat NFkB inh inactive, Gli-Sufu antag inactive, Mdm2 MdmX PPI inactive, 697 NFkB inh inactive and Beta cell apopt inactive.
For COc1ccc(S(=O)(=O)NCCC(=O)N2CCCC2)cc1N(C)S(C)(=O)=O the results were Jurkat NFkB inh inactive, Gli-Sufu antag inactive, Mdm2 MdmX PPI inactive, 697 NFkB inh inactive and Beta cell apopt inactive.
Screening O=C(/C(N=Nc1cccc([N+](=O)[O-])c1)=C(/O)c1ccc(Br)cc1)C(F)(F)F returned Jurkat NFkB inh inactive, Mdm2 MdmX PPI 96, 697 NFkB inh inactive, Beta cell apopt 105, Mdm2 MdmX conf 88 and FLuc counter inactive.
For O=C(CSc1nnnn1-c1ccccc1)Nc1nsc(-c2ccccc2)n1 the results were Jurkat NFkB inh inactive, Gli-Sufu antag inactive, Mdm2 MdmX PPI 84, 697 NFkB inh inactive, Beta cell apopt inactive, Mdm2 MdmX conf 81 and FLuc counter inactive.
Screening Cn1c(C(=O)NCC2CCCO2)cc2c(=O)n(C)c3ccccc3c21 (centres undefined) returned Jurkat NFkB inh inactive, Gli-Sufu antag inactive, Mdm2 MdmX PPI inactive, 697 NFkB inh inactive and Beta cell apopt inactive.
For O=C(Oc1ccccc1C(=O)Oc1ccccc1)c1cccnc1 the results were Jurkat NFkB inh inactive, Gli-Sufu antag inactive, Mdm2 MdmX PPI 51.6, 697 NFkB inh inactive, Beta cell apopt inactive and Mdm2 MdmX conf inactive.
For O=C(c1sccc1-c1ccccc1)N1CCN(S(=O)(=O)c2ccccc2F)CC1 the results were Jurkat NFkB inh inactive, Gli-Sufu antag inactive, Mdm2 MdmX PPI inactive, 697 NFkB inh inactive and Beta cell apopt inactive.
COc1cc(C(=O)NCc2nnc(SCC(=O)NCc3ccco3)o2)cc(OC)c1OC was read as Jurkat NFkB inh inactive, Gli-Sufu antag inactive, Mdm2 MdmX PPI inactive, 697 NFkB inh inactive and Beta cell apopt inactive.
CC(=O)NC(c1ccc(C)cc1)c1cc(Cl)c2cccnc2c1O (centres undefined) was read as Jurkat NFkB inh inactive, Gli-Sufu antag inactive, Mdm2 MdmX PPI 87, 697 NFkB inh inactive, Beta cell apopt inactive, Mdm2 MdmX conf 77 and FLuc counter inactive.
`CCC12C(=O)C(CC)(C(c3ccccc3)=C1c1ccccc1)[C@@H]1C(=O)N(c3ccccc3)C(=O)C12` (some centres undefined) gave Jurkat NFkB inh inactive, Gli-Sufu antag inactive, Mdm2 MdmX PPI 54, 697 NFkB inh inactive, Beta cell apopt inactive, Mdm2 MdmX conf 65 and FLuc counter 59.
